Assay outcomes as filed in PubChem.
This is a sample that favours compounds with a hit; in the whole collection about 21% have one here.
NS1 function inh = inhibitors of influenza NS1 protein function; Potency, µM (series often up to 46.1 µM), for inactives: at the top dose activity, positive = more growth; 0.4% of 270,000 active; AID 2326; calls by dose curve; also: potency is read from the fitted curve at half-maximal effect; actives are rising curves; nearly all actives have a fitted effect of over 50% in size
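Read-out: OD600 growth recovery of NS1-expressing budding yeast. Cells grown overnight at 30C in -URA glucose medium, washed, resuspended and diluted 1:100 in 2% galactose assay medium, pH 6.0. Same strain lacking NS1 served as positive control.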
Pf growth 48h = inhibits P. falciparum growth in the first generation, 48 h; 5.9% of 310,000 active; P. falciparum luciferase growth in erythrocytes, 48 h; Potency, µM (highest dose often 28.7 µM), without a hit: at the top dose activity change, negative = inhibition, usual class: inhibitors; also: potency is read from the fitted curve at half-maximal effect; % is scaled to controls: 0 for no effect and ±100 for the full control effect
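A one-generation exposure of luciferase-tagged malaria parasites in RPMI 1640/Albumax erythrocyte culture, 37 C and 5% CO2. Inhibition is inferred from decreased luminescence after adding detection reagent.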
Shiga inhibitor = inhibitors of Shiga toxin in Vero cells | Vero cells, Shiga toxin protein synthesis inhibition reporter | inhibition, % at 38.7 µM | 9.2% of 290,000 active; in the data active = inhibition mostly above about 28%, no sharp cut-off; inactive = mostly below about 43%; also: 0% is about no effect
CHX counter = counter-screen for Shiga toxin inhibitors: cycloheximide protein synthesis inhibition | 12% of 300,000 active | cell reporter, cycloheximide protein synthesis inhibition counterscreen | max response, %; in the data active = max response mostly above about 13%, no sharp cut-off; inactive = mostly below about 14%; also: read at 38.3 µM for the half of the compounds with a filed dose; 0% is about no effect
Pf growth 96h = P. falciparum growth inhibition at 96 hour, primary screen for plastid delayed-death inhibitors; Potency, µM (top dose mostly 28.7 µM), inactives show at the highest dose activity change, negative = inhibition, most hits filed as inhibitors; P. falciparum luciferase reporter growth, 96 h; 6.9% of 320,000 active; also: potency is read from the fitted curve at half-maximal effect; % is scaled to controls: 0 for no effect and ±100 for the full control effect
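96 h incubation, 37 C, 5% CO2, of luciferase-reporter P. falciparum-infected RBCs (2% hematocrit, 0.05% parasitemia final) with test compounds; endpoint luminescence.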
Sm TGR block = blocks Schistosoma mansoni thioredoxin glutathione reductase; AID 485364; 3% of 360,000 active; purified TGR, DTNB reduction, TNB absorbance 405 nm; Potency, µM (series often up to 114 µM), without a hit: top-dose activity change, negative = inhibition, hits mostly inhibitors; also: potency is read from the fitted curve at half-maximal effect; % is scaled to controls: 0 for no effect and ±100 for the full control effect; nearly all actives have a fitted effect of over 60% in size
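First, TGR (20 nM dispensed) and NADPH were mixed with compound. Second, a 15 min room-temperature incubation followed. Third, further NADPH and then DTNB were added to start the reaction. Finally, TNB absorbance was monitored kinetically.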
Starred values were filed as active, the others as inactive; i = inactive; ? = inconclusive; / = not tested or not shown; + = active, no number; [ ] = remark or other dose. Unless noted, calls follow the shape of the dose curve; as a rule, active = well fitted curve in the direction sought with a large enough effect; inconclusive = small, poorly fitted or top-dose-only effect, or another doubt; inactive = no such curve, though single readings can be large; an effect the other way counts as inactive or inconclusive.

SMILES	NS1 function inh	Pf growth 48h	Shiga inhibitor	CHX counter	Pf growth 96h	Sm TGR block
c1cc2c(cc1OCCNC1CCCC1)CCC2	8%	-18%	-4	8	12µM*	-1%
Cc1nc2ccccn2c1C(=O)N/N=C/c1ccc([N+](=O)[O-])o1	/	?	44	15	2.1µM*	14µM*
Cc1cccc(-c2nc(S(=O)(=O)c3ccc(F)cc3)c(N3CCN(c4ccccc4)CC3)o2)c1	/	/	/	/	/	0%
CCOc1ccc(NC(=O)c2cccc(-n3cnnn3)c2)cc1	-1%	5%	3	0	-20%	-3%
O=C1CSc2nc3ccccc3n21	-7%	35%	19	21*	-7%	31%
Cc1cc(NC(=O)Nc2nnc(N(C)Cc3ccccc3)s2)ccc1Br	/	/	/	/	/	0%
O=C1CN(C(=O)COc2ccc(Cl)c(Cl)c2)c2ccccc2N1	/	13µM*	/	/	3.3µM*	0%
COc1ccc(Br)cc1-c1noc(-c2ccccc2F)n1	7%	27%	-7	-2	/	4%
Nc1c(C(=O)OC2CCCCC2)c2nc3ccccc3nc2n1CC1CCCO1 (centres undefined)	-124%	?	9	-3	13µM*	-1%
CCCS(=O)(=O)c1ncc(Cl)c(C(=O)Nc2ccc(S(=O)(=O)Nc3ncccn3)cc2)n1	-3%	41%	17	10	?	13µM*
Oc1ccc(NCc2ccccc2OCc2ccccc2Cl)cc1	/	/	/	/	/	35µM*
O=C(CCN1C(=O)/C(=C/c2ccccc2Cl)SC1=S)N1CCOCC1	?	13µM*	1	11	?	1%
Cc1cccc(NC(=O)CSc2cn[nH]n2)c1	28%	1%	-5	7	3%	2%
Cc1ccccc1Cn1c(SCc2ccc(C(=O)NCc3cccs3)cc2)nc2ccncc21	/	/	/	/	/	27%
Cc1csc(NC(=O)c2ccc(COc3ccccc3)o2)n1	-33%	75%	90*	49*	73%	-16%
Cc1ccc(-n2c(C)cc(/C=N/NC(=O)c3ccncc3)c2C)cc1	10%	?	18	25*	?	9%
COc1ccc(CNCCC(c2ccccc2)c2ccc(OC(C)C)cc2)cc1OC (centres undefined)	-6%	9.3µM*	-7	-10	?	0%
CC(=C/C(=O)O)/C(=C\c1ccc(Br)o1)C(=O)O	0%	10%	7	-1	30%	?
CCCCC(CC)COC(=O)c1ccccc1C(=O)OCC(CC)CCCC (centres undefined)	/	?	/	/	-1%	-6%
CCN(CC)C(=O)c1ccc(-c2ccccc2)cc1	-27%	?	+	16*	?	-5%
CN(Cc1ccccc1F)c1nc(-c2cccs2)nc2ccccc12	-42%	9.3µM*	7	3	-4%	1%
O=C(c1cccc(C(F)(F)F)c1)C1CCCN(Cc2ccccc2O)C1 (centres undefined)	-5%	?	-9	5	8.3µM*	0%
O=C(NC(=S)NC1CCS(=O)(=O)C1)c1ccccc1 (centres undefined)	4%	-2%	11	5	?	2%
O=C(Cc1ccccc1)Nc1cccnc1	/	3%	14	6	3%	1%
O=C(/C=C/c1ccc([N+](=O)[O-])cc1)NCc1ccco1	-6%	60%	27*	20	?	-32%
SMILES	NS1 function inh	Pf growth 48h	Shiga inhibitor	CHX counter	Pf growth 96h	Sm TGR block
O=c1[nH]c2ccccc2n1CCC1CCCCC1	-156%	23%	23	47*	/	24%
O=C(O)/C=C/C(=O)c1c(-c2ccccc2)[nH]c2ccccc12	11%	6.6µM*	-4	-2	4.1µM*	25µM*
CC(C)CO[C@H](c1ccc2c(c1)OCO2)[C@H](C)Br	0%	/	/	/	/	/
O=C(c1cc(Cl)cc(Cl)c1)N1CCN(c2cc(C(F)(F)F)nc3ccccc23)CC1	5%	3.7µM*	15	1	1.3µM*	2%
CC(Oc1ccc(Cl)cc1Cl)C(=O)NCCN1CCOCC1 (centres undefined)	-6%	9%	4	-4	14%	-11%
COc1ccc(C(CNC(=O)c2cccc(S(=O)(=O)Nc3ccc(C)cc3)c2)N2CCCCC2)cc1 (centres undefined)	/	8.3µM*	/	/	9.3µM*	0%
Cc1cc(C)n(CCc2nc(-c3cc4ccccc4o3)cs2)n1	-9%	-4%	45	23	8%	-2%
O=C(Nc1ccc(Cl)c(Cl)c1)C1=Cc2ccccc2OC1	-11%	/	66*	43*	?	-26%
COc1cc(OC)c2c(-c3cccc(-c4cccc(C)c4)c3)cc(=O)oc2c1	/	/	i	5	/	/
O=C(O)c1ccc(S(=O)(=O)c2ccc3c(c2)C(=O)N(c2ccc(Br)cc2)C3=O)cc1	3%	20%	16	-3	-15%	-10%
COc1ccc(-c2nc(-c3ccccc3OC)no2)cc1OC	-59%	4%	162*	66*	-1%	8%
Cn1cncc1C#Cc1c(C=O)[nH]c2ccccc12	/	8.3µM*	/	/	5.2µM*	-27%
COC(=O)[C@H](CCSC)NC(=O)c1cccnc1SC	5%	34%	22	-1	34%	?
COc1cc2nc(N3CCN(c4cc(C)ccc4C)CC3)nc(N)c2cc1OC	1%	1.9µM*	-21	-15	0%	14%
CCc1nnc(NC(=O)CCS(=O)(=O)c2ccc(C)cc2)s1	/	?	/	/	5%	?
Cc1ccc(C(c2nnnn2Cc2ccccc2)N2CC=C(c3ccc(F)cc3)CC2)cc1 (centres undefined)	-9%	?	12	1	35%	22%
O=C(Nc1cc(F)ccc1F)N1CCC(CN2CCOCC2)CC1	/	/	/	/	/	0%
COc1ccc(NC2SC(=O)N(C)C2=O)cc1 (centres undefined)	-36%	15%	49*	9	23%	2%[57.1 µM]
O=C(NCc1cccnc1)C(Cl)(Cl)Cl	1%	-13%	-6	-4	3.7µM*	-1%
Cc1ccc(CNC(=O)CCCCCn2c(=O)c3sccc3n(CC(=O)N3CCCCC3C)c2=O)cc1 (centres undefined)	/	/	/	/	/	-4%
CCOC(=O)c1c(C)[nH]c(C)c1S(=O)(=O)N(C)CC(=O)Nc1ccc(C)c(F)c1	/	/	/	/	/	10%
O=C(NCc1cccc(C(F)(F)F)c1)C1CC(c2ccccc2C(F)(F)F)=NO1 (centres undefined)	7%	33%	-2	-4	34%	1%
FC(F)(F)c1cc(-c2ccco2)nc(NCc2cccnc2)n1	-54%	12µM*	-18	1	?	45µM*
O=C(CSCCc1ccccn1)Nc1ccccn1	1%	39%	9	15*	5%	-3%
CCC(=O)c1ccc(OCC(O)CN2CCN(S(=O)(=O)c3ccc(NC(C)=O)cc3)CC2)cc1 (centres undefined)	-26%	?	-2	-2	?	6%
CS(=O)(=O)Nc1ccc(C(=O)NCCSCc2ccccc2)cc1	6%	?	-8	-1	13µM*	15%
Cc1ccc(-c2nc3ccc(Cl)cc3n2OC(C)C(=O)O)cc1 (centres undefined)	4%	24%	83*	36*	13%	/
